Source: paper PMC7862700, “An all-to-all approach to the identification of sequence-specific readers for epigenetic DNA modifications on cytosine”

How the values were obtained:
Test in all cases: DAPPL (digital affinity profiling via proximity ligation, sequencing); 10 mM Tris-HCl pH 7.5, 50 mM NaCl, 1 mM DTT, 4% glycerol, room temperature, 30 min; GST-TFs on glutathione beads, 16-mer random dsDNA library, 0.1% formaldehyde crosslink after washing; high values mean tight binding
Details in all cases: protein: recombinant; tags: N-terminal GST; dsDNA, one strand shown
[1] = target: T1, FLI1 (Homo sapiens, UniProt Q01543 1-452)
T1 sequence: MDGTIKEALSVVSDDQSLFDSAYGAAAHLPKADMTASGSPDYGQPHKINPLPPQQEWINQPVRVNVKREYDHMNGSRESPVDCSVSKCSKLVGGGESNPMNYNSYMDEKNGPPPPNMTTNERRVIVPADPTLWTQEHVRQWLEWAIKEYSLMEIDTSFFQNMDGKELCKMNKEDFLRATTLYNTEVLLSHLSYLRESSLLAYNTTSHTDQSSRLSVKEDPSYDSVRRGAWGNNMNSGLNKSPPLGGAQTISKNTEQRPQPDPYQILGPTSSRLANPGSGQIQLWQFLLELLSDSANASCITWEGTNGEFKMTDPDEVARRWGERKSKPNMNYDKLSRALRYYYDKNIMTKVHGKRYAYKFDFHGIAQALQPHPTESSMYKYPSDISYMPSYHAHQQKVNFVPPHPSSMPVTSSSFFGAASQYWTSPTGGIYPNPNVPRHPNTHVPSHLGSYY
Outline: (§1)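 Sequencing on an Illumina NextSeq500 followed washing, crosslinking with 0.1% formaldehyde, proximity ligation (BsaI/T4 ligase, 1 h, 37 °C) and PCR amplification of pools that had been incubated for 30 min at room temperature with 200 nmole of a random double-stranded 16-mer DNA library in Tris/NaCl/DTT/glycerol buffer. Each pool held DNA-barcoded human transcription factors, expressed in yeast as GST fusions and captured on glutathione beads, plus a tag-only sample. Binding signal is a hexamer's read frequency for a factor divided by its frequency in the tag-only sample.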

[2] = target: T2, ELK1 (Homo sapiens, UniProt P19419 1-428)
T2 sequence: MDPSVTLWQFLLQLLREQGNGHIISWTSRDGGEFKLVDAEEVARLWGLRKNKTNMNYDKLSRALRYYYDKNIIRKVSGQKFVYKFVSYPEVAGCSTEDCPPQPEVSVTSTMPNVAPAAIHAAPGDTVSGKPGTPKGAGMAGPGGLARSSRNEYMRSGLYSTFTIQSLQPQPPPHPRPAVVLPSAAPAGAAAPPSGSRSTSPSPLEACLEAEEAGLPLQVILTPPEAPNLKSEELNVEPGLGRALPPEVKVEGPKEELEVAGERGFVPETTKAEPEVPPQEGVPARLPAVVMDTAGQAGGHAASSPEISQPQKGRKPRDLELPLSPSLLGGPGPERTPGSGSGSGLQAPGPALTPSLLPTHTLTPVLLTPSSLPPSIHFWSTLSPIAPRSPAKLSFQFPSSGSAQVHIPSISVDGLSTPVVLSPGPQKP
Outline: as §1

[3] = target: T3, GABPA (Homo sapiens, UniProt Q06546 1-454)
T3 sequence: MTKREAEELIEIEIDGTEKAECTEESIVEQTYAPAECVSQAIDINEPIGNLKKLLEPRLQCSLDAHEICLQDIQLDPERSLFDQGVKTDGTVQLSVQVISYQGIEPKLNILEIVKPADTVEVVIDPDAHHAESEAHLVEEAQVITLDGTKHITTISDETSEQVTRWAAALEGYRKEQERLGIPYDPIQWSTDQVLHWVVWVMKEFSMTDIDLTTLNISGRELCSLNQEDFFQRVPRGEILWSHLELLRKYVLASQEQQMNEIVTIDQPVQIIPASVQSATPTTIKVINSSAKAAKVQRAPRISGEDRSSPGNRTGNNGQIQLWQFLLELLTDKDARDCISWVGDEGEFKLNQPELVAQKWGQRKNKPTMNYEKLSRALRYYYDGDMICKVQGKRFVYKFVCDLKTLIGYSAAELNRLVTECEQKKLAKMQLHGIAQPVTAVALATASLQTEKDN
Outline: as §1

[4] = target: T4, ERG (Homo sapiens, UniProt P11308 1-479)
T4 sequence: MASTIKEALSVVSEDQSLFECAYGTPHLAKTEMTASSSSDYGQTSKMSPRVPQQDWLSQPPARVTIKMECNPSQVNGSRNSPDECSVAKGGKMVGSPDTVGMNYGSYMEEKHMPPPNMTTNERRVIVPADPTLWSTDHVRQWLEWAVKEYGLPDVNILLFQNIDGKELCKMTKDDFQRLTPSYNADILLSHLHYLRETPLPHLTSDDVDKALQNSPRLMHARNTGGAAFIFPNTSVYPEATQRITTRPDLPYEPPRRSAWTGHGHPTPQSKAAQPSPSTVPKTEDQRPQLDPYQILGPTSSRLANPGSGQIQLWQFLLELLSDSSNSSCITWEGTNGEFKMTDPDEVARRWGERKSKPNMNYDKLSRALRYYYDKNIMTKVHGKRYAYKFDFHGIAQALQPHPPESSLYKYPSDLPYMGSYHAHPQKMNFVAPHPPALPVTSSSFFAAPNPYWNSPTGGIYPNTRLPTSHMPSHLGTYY
Outline: as §1

[5] = target: ELF1 (Homo sapiens, UniProt P32519 1-619)
Outline: as §1

[6] = target: T5, EHF (Homo sapiens, UniProt Q9NZC4 1-300)
T5 sequence: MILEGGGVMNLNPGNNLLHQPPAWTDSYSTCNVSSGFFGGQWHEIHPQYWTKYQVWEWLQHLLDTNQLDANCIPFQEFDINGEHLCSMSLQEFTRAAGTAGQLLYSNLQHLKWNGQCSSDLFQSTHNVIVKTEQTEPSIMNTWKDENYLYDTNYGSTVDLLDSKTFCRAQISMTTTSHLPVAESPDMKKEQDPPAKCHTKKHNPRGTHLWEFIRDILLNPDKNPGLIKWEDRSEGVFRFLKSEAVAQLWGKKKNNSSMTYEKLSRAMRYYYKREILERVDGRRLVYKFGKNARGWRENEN
Outline: as §1

[7] = target: SPI1 (Homo sapiens, UniProt P17947 1-270)
Outline: as §1

[8] = target: SPIB (Homo sapiens, UniProt Q01892 1-262)
Outline: as §1

[9] = target: T6, ELK3 (Homo sapiens, UniProt P41970 1-407)
T6 sequence: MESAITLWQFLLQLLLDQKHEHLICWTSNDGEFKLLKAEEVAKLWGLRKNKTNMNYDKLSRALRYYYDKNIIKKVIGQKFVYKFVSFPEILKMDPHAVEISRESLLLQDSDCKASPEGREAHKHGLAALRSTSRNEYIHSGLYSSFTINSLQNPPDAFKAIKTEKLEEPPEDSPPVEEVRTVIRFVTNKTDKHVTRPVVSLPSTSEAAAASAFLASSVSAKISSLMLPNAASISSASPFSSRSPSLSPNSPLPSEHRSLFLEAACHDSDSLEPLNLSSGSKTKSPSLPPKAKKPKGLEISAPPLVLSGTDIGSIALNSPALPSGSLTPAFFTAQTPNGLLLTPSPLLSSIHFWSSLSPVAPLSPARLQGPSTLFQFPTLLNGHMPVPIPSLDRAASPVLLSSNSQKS
Outline: as §1

Chain of ELF1 (P32519 whole entry): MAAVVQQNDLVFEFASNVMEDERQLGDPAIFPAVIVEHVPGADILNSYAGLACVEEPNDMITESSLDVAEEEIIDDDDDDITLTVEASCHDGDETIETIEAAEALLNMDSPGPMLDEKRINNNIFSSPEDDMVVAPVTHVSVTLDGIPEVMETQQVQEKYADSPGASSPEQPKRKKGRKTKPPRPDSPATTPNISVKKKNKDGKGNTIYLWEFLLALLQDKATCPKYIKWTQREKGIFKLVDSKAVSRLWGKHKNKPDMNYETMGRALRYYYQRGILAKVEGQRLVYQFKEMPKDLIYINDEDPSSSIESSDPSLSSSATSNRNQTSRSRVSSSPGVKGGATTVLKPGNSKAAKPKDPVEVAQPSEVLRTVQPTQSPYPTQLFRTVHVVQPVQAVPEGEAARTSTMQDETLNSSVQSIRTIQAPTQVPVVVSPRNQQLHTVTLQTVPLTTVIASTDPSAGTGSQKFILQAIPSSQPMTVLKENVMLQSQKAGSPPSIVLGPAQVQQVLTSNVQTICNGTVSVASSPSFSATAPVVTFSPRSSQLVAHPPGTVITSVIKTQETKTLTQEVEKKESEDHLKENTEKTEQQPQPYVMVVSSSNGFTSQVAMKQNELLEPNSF
Chain of SPIB (Q01892 whole entry): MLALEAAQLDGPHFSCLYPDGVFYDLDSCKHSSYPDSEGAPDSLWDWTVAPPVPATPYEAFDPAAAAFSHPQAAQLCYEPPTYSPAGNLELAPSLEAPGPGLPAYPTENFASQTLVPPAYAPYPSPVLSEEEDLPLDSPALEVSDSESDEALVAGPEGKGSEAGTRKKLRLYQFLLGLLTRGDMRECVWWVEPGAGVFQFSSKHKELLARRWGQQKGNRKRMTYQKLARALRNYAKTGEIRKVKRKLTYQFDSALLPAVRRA

| Sequence | binding signal [1] | binding signal [2] | binding signal [3] | binding signal [4] | binding signal [5] | binding signal [6] | binding signal [7] | binding signal [8] | binding signal [9] |
| --- | --- | --- | --- | --- | --- | --- | --- | --- | --- |
| AATACG | 1.11 fold enrichment (6-mer frequency, TF over GST control) | 1.19 fold enrichment (6-mer frequency, TF over GST control) | 1.24 fold enrichment (6-mer frequency, TF over GST control) | 1.22 fold enrichment (6-mer frequency, TF over GST control) | 1.12 fold enrichment (6-mer frequency, TF over GST control) | 1.18 fold enrichment (6-mer frequency, TF over GST control) | 1.32 fold enrichment (6-mer frequency, TF over GST control) | 1.25 fold enrichment (6-mer frequency, TF over GST control) | 1.26 fold enrichment (6-mer frequency, TF over GST control) |
| AAATGA | 1.23 fold enrichment (6-mer frequency, TF over GST control) | 1.32 fold enrichment (6-mer frequency, TF over GST control) | 1.26 fold enrichment (6-mer frequency, TF over GST control) | 1.3 fold enrichment (6-mer frequency, TF over GST control) | 1.26 fold enrichment (6-mer frequency, TF over GST control) | 1.23 fold enrichment (6-mer frequency, TF over GST control) | 1.45 fold enrichment (6-mer frequency, TF over GST control) | 1.37 fold enrichment (6-mer frequency, TF over GST control) | 1.26 fold enrichment (6-mer frequency, TF over GST control) |
| ACATTT | 1.63 fold enrichment (6-mer frequency, TF over GST control) | 1.48 fold enrichment (6-mer frequency, TF over GST control) | 1.43 fold enrichment (6-mer frequency, TF over GST control) | 1.56 fold enrichment (6-mer frequency, TF over GST control) | 1.46 fold enrichment (6-mer frequency, TF over GST control) | 1.49 fold enrichment (6-mer frequency, TF over GST control) | 1.41 fold enrichment (6-mer frequency, TF over GST control) | 1.53 fold enrichment (6-mer frequency, TF over GST control) | 1.36 fold enrichment (6-mer frequency, TF over GST control) |
| CTGCAA | 1.29 fold enrichment (6-mer frequency, TF over GST control) | 1.3 fold enrichment (6-mer frequency, TF over GST control) | 1.2 fold enrichment (6-mer frequency, TF over GST control) | 1.23 fold enrichment (6-mer frequency, TF over GST control) | 1.36 fold enrichment (6-mer frequency, TF over GST control) | 1.2 fold enrichment (6-mer frequency, TF over GST control) | 1.31 fold enrichment (6-mer frequency, TF over GST control) | 1.27 fold enrichment (6-mer frequency, TF over GST control) | 1.33 fold enrichment (6-mer frequency, TF over GST control) |
| AACTCA | 1.35 fold enrichment (6-mer frequency, TF over GST control) | 1.27 fold enrichment (6-mer frequency, TF over GST control) | 1.25 fold enrichment (6-mer frequency, TF over GST control) | 1.12 fold enrichment (6-mer frequency, TF over GST control) | 1.23 fold enrichment (6-mer frequency, TF over GST control) | 1.18 fold enrichment (6-mer frequency, TF over GST control) | 1.25 fold enrichment (6-mer frequency, TF over GST control) | 1.23 fold enrichment (6-mer frequency, TF over GST control) | 1.36 fold enrichment (6-mer frequency, TF over GST control) |
| CTAGGT | 1.07 fold enrichment (6-mer frequency, TF over GST control) | 1.13 fold enrichment (6-mer frequency, TF over GST control) | 1.05 fold enrichment (6-mer frequency, TF over GST control) | 1.14 fold enrichment (6-mer frequency, TF over GST control) | 1.2 fold enrichment (6-mer frequency, TF over GST control) | 1.09 fold enrichment (6-mer frequency, TF over GST control) | 1.05 fold enrichment (6-mer frequency, TF over GST control) | 1.13 fold enrichment (6-mer frequency, TF over GST control) | 1.13 fold enrichment (6-mer frequency, TF over GST control) |
| TTTCTC | 1.64 fold enrichment (6-mer frequency, TF over GST control) | 1.66 fold enrichment (6-mer frequency, TF over GST control) | 1.58 fold enrichment (6-mer frequency, TF over GST control) | 1.54 fold enrichment (6-mer frequency, TF over GST control) | 1.62 fold enrichment (6-mer frequency, TF over GST control) | 1.59 fold enrichment (6-mer frequency, TF over GST control) | 1.7 fold enrichment (6-mer frequency, TF over GST control) | 1.63 fold enrichment (6-mer frequency, TF over GST control) | 1.46 fold enrichment (6-mer frequency, TF over GST control) |
| ATAGAA | 1.02 fold enrichment (6-mer frequency, TF over GST control) | 1.04 fold enrichment (6-mer frequency, TF over GST control) | 1.04 fold enrichment (6-mer frequency, TF over GST control) | 1.06 fold enrichment (6-mer frequency, TF over GST control) | 1.05 fold enrichment (6-mer frequency, TF over GST control) | 1.07 fold enrichment (6-mer frequency, TF over GST control) | 1.16 fold enrichment (6-mer frequency, TF over GST control) | 1.08 fold enrichment (6-mer frequency, TF over GST control) | 1.13 fold enrichment (6-mer frequency, TF over GST control) |
